# Shown are actives, neighbours in structure and some others; about 0.49% of the full set was active somewhere.
# EPAC1 antag: qHTS for Antagonist of cAMP-regulated guanine nucleotide exchange factor 3 (EPAC1): primary screen. 360,000 tested, 0.14% active. Potency, µM (series often up to 115 µM), for the others: at the top dose activity change, negative = inhibition, actives largely listed as inhibitors. EPAC1 GEF assay, Rap1b-BODIPY-GDP exchange fluorescence. Rap guanine nucleotide exchange factor 3 (Homo sapiens), O95398. AID 720709, 2013;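 note: plate controls were vehicle for no effect and positive control for full effect; nearly all actives have a fitted effect of over 50% in size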
# EPAC1 ag: qHTS for Agonist of cAMP-regulated guanine nucleotide exchange factor 3 (EPAC1): primary screen; EPAC1 agonist qHTS, biochemical assay; response scale: 100% = response to 6.5 mM cAMP; Rap guanine nucleotide exchange factor 3 (Homo sapiens), O95398; AID 720707, 2013; 360,000 tested, 0.073% active; Potency, µM (highest dose often 154 µM), for inactives: at the highest dose activation, hits mostly activators; note: nearly all actives have a fitted effect of over 60% in size
#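 Nucleotide exchange assay: 100 nM EPAC1 with 250 nM Rap1B loaded with BODIPY-GDP and 50 uM GDP, room temperature. Fluorescence (480/540 nm) read every 5 min for 30 min; signal change normalized to 6.5 mM cAMP as full agonist.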
# EPAC2 agonist: qHTS for Agonist of cAMP-regulated guanine nucleotide exchange factor 4 (EPAC2): primary screen | 360,000 tested, 0.079% active | Potency, µM (highest dose often 154 µM), without a hit: at the top dose activation, hits mostly activators | EPAC2 activation, biochemical qHTS; response scale: 100% = 6.5 mM cAMP response | Rap guanine nucleotide exchange factor 4 (Homo sapiens), Q8WZA2; note: nearly all actives have a fitted effect of over 50% in size
#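 Each well held 100 nM EPAC2, 250 nM RAP1B-BODIPY-GDP and 50 uM GDP. Fluorescence, read at 5-min intervals to 30 min, was referenced to a 6.5 mM cAMP positive control.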
# EPAC2 antagonist: qHTS for Antagonist of cAMP-regulated guanine nucleotide exchange factor 2 (EPAC2): primary screen | Potency, µM (series often up to 114 µM), for inactives: at the highest dose activity, negative = inhibition, most hits filed as inhibitors | Rap guanine nucleotide exchange factor 4 (Homo sapiens), Q8WZA2 | EPAC2 GEF exchange of Rap1B-BODIPY-GDP, fluorescence | 360,000 tested, 0.18% active; note: % is set by controls: 0 for no effect and ±100 for the full control effect; nearly all actives have a fitted effect of over 45% in size
# USP1 inh: Inhibitors of USP1/UAF1: Primary Screen. Ubiquitin carboxyl-terminal hydrolase 1 (Homo sapiens), O94782. recombinant USP1/UAF1, Ub-Rhodamine cleavage fluorescence. Potency, µM (series often up to 57.1 µM), without a hit: at the highest dose activity change, negative = inhibition, usual class: inhibitors. 390,000 tested, 0.23% active. AID 743255, 2014; note: % is set by controls: 0 for no effect and ±100 for the full control effect; nearly all actives have a fitted effect of over 60% in size
#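 High-throughput fluorogenic screen: 1nM USP1/UAF1 complex, Ub-Rho substrate 150nM final, 50mM HEPES pH 7.8 with 0.5mM EDTA, 0.1 mg/ml BSA, 1mM TCEP and 0.01% Tween-20.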
# Numbers without * were called inactive; ? = inconclusive; nt = no result shown; [ ] = dose if it differs, or a comment. Calls come from the whole dose curve; as a rule, active = well fitted curve in the direction sought with a large enough effect; inconclusive = small, poorly fitted or top-dose-only effect, or another doubt; inactive = no such curve, though single readings can be large; an effect the other way counts as inactive or inconclusive. Potency is the fitted concentration of half-maximal effect.
SMILES,EPAC1 antag,EPAC1 ag,EPAC2 agonist,EPAC2 antagonist,USP1 inh
O=C(NNc1cc(N2CCOCC2)nc(N2CCOCC2)n1)c1ccc([N+](=O)[O-])cc1,?,3.0%,18.2%,?,31.6µM*
CN(CCc1ccccn1)C(=O)Nc1ccc(F)cc1,4.2%,1.0%,6.31µM*,5.2%,-6.8%
CCOC(=O)c1cnn2c(C(F)(F)F)cc(-c3ccc(Br)cc3)nc12,nt,nt,nt,nt,9.5%
CN(C)c1ccc(/C=C(\C#N)C(=O)Nc2nc3c(s2)CCN(Cc2ccccc2)C3)cc1,-3.4%,0.0%,112µM*,192.8%,4.47µM*
COc1ccc(C(=O)NC2(C(F)(F)F)C(=O)NC(C)=C2C#N)cc1 (stereo not given),nt,nt,nt,nt,-24.0%
CC(=O)c1cccc(-c2ccc3c(=O)[nH]c(Nc4ccccc4)cc3c2)c1,50.1µM*,12.6%,8.0%,4.9%,3.16µM*
N#Cc1cc(Cl)c(N2CCOCC2)cc1C#N,-3.1%,-1.3%,-3.9%,6.0%,-14.4%
Clc1ccc(C2Nc3cccc4cccc(c34)N2)cc1,5.5%,-2.1%,-2.4%,?,-25.2%
Cc1ccc(NC(=S)/C(C#N)=C2/Nc3ccccc3S2)cc1,?,2.0%,-4.6%,20µM*,-19.2%
Cc1ccc(C)c(S(=O)(=O)N2CCN(C(=O)CCCc3c[nH]c4ccccc34)CC2)c1,-22.3%,112µM*,14.7%,-7.2%,-15.4%
C=CCn1c(NC(=O)c2ccccc2Cl)c(C#N)c2nc3ccccc3nc21,?,7.5%,-1.3%,?,15.8µM*
COc1cc([N+](=O)[O-])ccc1-c1ccc(/C=N\n2cnnc2)o1,-6.9%,22.5%,8.8%,9.3%,-1.5%
COc1ccc(CCNC(=O)CSc2nc(N)c(C#N)c(-c3cccs3)c2C#N)cc1OC,31.6µM*,-0.6%,-2.7%,2.2%,1.5%
CCn1c(C(=O)N2CCCC(C(=O)N3CCN(c4ccccc4)CC3)C2)cc2sccc21 (stereo not given),nt,nt,nt,nt,404.7%
Cc1ccc(C)c(S(=O)(=O)N2CCN(C(=O)CCc3c[nH]c4ccccc34)CC2)c1,5.8%,11.6%,3.5%,-18.5%,-25.0%
CC[C@@]1(O)C(=O)OCc2c1cc1n(c2=O)Cc2cc3c(CN(C)C)c(O)ccc3nc2-1,7.8%,?,?,86.5%,25.1µM*
CCOc1ccc(NC2=CC(=O)C(=O)c3ccccc32)cc1,-21.1%,-16.6%,-5.5%,1.3%,25.1µM*
CCN(CCCNC(=O)CN1N=C(c2ccc(OC)cc2)CCC1=O)c1cccc(C)c1,nt,nt,nt,nt,-28.8%
CC1CCN(C(=O)c2cc(-c3ccc(Br)cc3)on2)CC1,nt,nt,nt,nt,-18.0%
O=C(N/N=C/c1ccc(OCc2ccccc2)cc1)c1ccncc1,-0.2%,-10.3%,9.5%,-1.3%[57.1 µM],-17.0%
O=C(Nc1c(-c2ccc3c(c2)OCO3)[nH][nH]c1=O)c1ccccc1,35.5µM*,-6.3%,27.8%,?,nt
O=C(O)c1cccc(N2C(=O)c3cccc4c(Cl)ccc(c34)C2=O)c1,-13.8%,2.5%,0.7%,-32.0%,-8.7%
CCCCCCCCCCCCCCCCCCNc1ccn(C2OC(COP(=O)(O)OCC3OC(n4cc(F)c(=O)[nH]c4=O)CC3O)C(O)C2O)c(=O)n1 (stereo not given),22.4µM*,-35.1%,9.4%,4.0%,?
CCCCN1C(=O)C2Cc3c([nH]c4ccccc34)CN2C1=S (stereo not given),-23.0%,8.7%,-12.0%,-4.2%,25.1µM*
CCN1CCN(C2=CC3=CC(=C(C#N)C#N)CCC3CC2)CC1 (stereo not given),455.3%,50.1µM*,25.1µM*,433.9%,28.2µM*
CC(C)Cn1c(=O)c2sccc2n2c(CCCC(=O)NCCc3ccc(Cl)cc3)nnc12,nt,nt,nt,nt,2.3%
Nc1ccc2c(c1)C(=O)C(=O)c1ccccc1-2,?,-8.8%,-12.2%,8.91µM*,1.26µM*
CC(=O)c1ccc(NC(=O)c2nn(C)c3c2COc2ccccc2-3)cc1,nt,nt,nt,nt,-22.8%

# Screening data as filed in PubChem BioAssay.
